Screening data: PubChem, National Center for Advancing Translational Sciences (NCATS)
In the library only some 2.8% were active in any assay of this set; here they are far more common.
WRN helicase inh – qHTS for Inhibitors of WRN Helicase; Bifunctional 3'-5' exonuclease/ATP-dependent helicase WRN (Homo sapiens), Q14191; WRN helicase unwinding, fluorescent forked duplex, kinetic; Potency, µM (series often up to 114 µM), hits mostly inhibitors; hit rate 0.46% among 360,000; also: nearly all actives have a fitted effect of over 55% in size
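Fluorescence dequenching readout, ex 525 nm/em 598 nm, kinetic mode: forked duplex DNA (100 nM final) with adjacent fluorophore and quencher unwound by WRN (20 nM final) with 2 mM ATP. Compound preincubation 15 min, room temperature.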
POLB inh – qHTS Assay for Inhibitors of DNA Polymerase Beta. P06746. Pol beta primer extension/strand displacement, fluorescence kinetic. Potency, µM (doses to about 114 µM), actives largely listed as inhibitors. hit rate 1.3% among 340,000
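Curves were derived by four-parameter Hill fits of normalized qHTS data. The kinetic fluorescent primer-extension read was taken at 0 and 10 min after 50 nM substrate, following a 15 min room-temperature preincubation of 10 nM enzyme with compounds.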
Pol iota inh – qHTS for Inhibitors of Polymerase Iota. Pol iota fluorescent replication assay, 10 min. Potency, µM (series often up to 115 µM), most hits filed as inhibitors. DNA polymerase iota (Homo sapiens), Q9UNA4. AID 588590, 2011. hit rate 1% among 390,000
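Fluorescent replication assay read twice, at 0 min and 10 min after adding 50 nM (final) substrate. Enzyme (10 nM) and compounds were first incubated 15 min at room temperature; enzyme-free buffer wells were negative controls.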
POLH inh – qHTS for Inhibitors of Polymerase Eta | recombinant Pol eta, fluorescent DNA replication assay | Potency, µM (doses to about 114 µM), actives largely listed as inhibitors | hit rate 1.2% among 390,000
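Pol eta at 10 nM preincubated with compounds 15 min at room temperature; reaction started with fluorescent substrate (50 nM final) and read kinetically at 0 and 10 min.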
PI5P4K alpha inh – qHTS for Inhibitors of phosphatidylinositol 5-phosphate 4-kinase (PI5P4K); hit rate 1.2% among 330,000; PI5P4Kalpha enzyme, ADP-Glo luminescence, 60 min; hits give low values; max response, %; Phosphatidylinositol 5-phosphate 4-kinase type-2 alpha (Homo sapiens), P48426; AID 652105, 2013; active = max response of -50% or lower; inconclusive = between -30% and -50%; inactive = -30% or higher; also: value at the top dose of about 77 µM
Target sequence (P48426 whole entry, looked up): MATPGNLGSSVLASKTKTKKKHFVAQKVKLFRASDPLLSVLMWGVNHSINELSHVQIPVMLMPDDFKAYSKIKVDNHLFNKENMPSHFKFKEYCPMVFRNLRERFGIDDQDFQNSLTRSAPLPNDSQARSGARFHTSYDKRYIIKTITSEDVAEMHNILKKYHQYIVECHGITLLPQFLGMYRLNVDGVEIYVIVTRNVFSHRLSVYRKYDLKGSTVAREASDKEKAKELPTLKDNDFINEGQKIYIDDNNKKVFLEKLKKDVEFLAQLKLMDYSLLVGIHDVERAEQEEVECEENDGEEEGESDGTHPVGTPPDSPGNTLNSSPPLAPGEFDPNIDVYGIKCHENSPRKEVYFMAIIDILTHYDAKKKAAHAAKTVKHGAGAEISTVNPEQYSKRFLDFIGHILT
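Reactions run in 0.038 M HEPES pH 7.4, 0.28 mM EGTA, 0.1% CHAPS and 5% DMSO, with PI5P4Kalpha, substrate, compound and 5 microM ATP final, one hour at room temperature. Readout is ADP-Glo luminescence.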
POLK inh – qHTS for Inhibitors of Polymerase Kappa; DNA polymerase kappa (Homo sapiens), Q9UBT6; purified Pol kappa, fluorescent DNA synthesis assay, 10 min; Potency, µM (top dose mostly 107 µM), actives largely listed as inhibitors; hit rate 0.53% among 400,000; AID 588579, 2011
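First, compounds were pin-transferred onto 10 nM Pol kappa. After 15 min at room temperature, substrate was added to 50 nM final. Fluorescence was then measured kinetically at 0 and 10 min.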
Large screens that a line does not name were inactive; ! = a repeat was not active. Unless noted, calls follow the shape of the dose curve; as a rule, active = well fitted curve in the direction sought with a large enough effect; inconclusive = small, poorly fitted or top-dose-only effect, or another doubt; inactive = no such curve, though single readings can be large; an effect the other way counts as inactive or inconclusive.

CCCNC1=C(C)C(=O)C2=C(C1=O)C(COC(N)=O)[C@]1(OC)C3NC3CN21 (stereo partly drawn)	WRN helicase inh inconclusive, Pol iota inh 7.9µM, POLH inh inconclusive, PI5P4K alpha inh inconclusive, POLK inh 45µM
Cc1cccc(N2C(=O)NC(=O)/C(=C/c3ccc(-c4ccc(C(=O)O)c(Cl)c4)o3)C2=O)c1	none (no result: WRN helicase inh, Pol iota inh, POLH inh, PI5P4K alpha inh, POLK inh)
Nc1ccccc1C(=O)OC1CSC1	POLB inh 56µM, POLH inh inconclusive (no result: PI5P4K alpha inh)
NC(N)=N/N=C/c1cn(-c2ccccc2)nc1-c1cccs1	POLB inh 28µM
O=C(C1CCCN(S(=O)(=O)c2ccc(F)cc2)C1)N1CCOCC1 (stereo not drawn)	none (no result: POLB inh)
N#CC1=C(N)Oc2c(c(=O)sc3ccccc23)C1c1cccnc1 (stereo not drawn)	POLB inh inconclusive, PI5P4K alpha inh -63
O=c1[nH]c(=O)n(Cc2ccco2)c(O)c1C=NC1CC1	none
COc1ccc2c(c[n+](C)c3c4cc5c(cc4ccc23)OCO5)c1OC	POLB inh 28µM, Pol iota inh inconclusive, POLH inh inconclusive (no result: WRN helicase inh, PI5P4K alpha inh)
Cc1c(C(c2ccc(F)cc2)c2c(O)c3ccccc3oc2=O)c(=O)n(-c2ccccc2)n1C (stereo not drawn)	none
O=c1c2ccccc2nc(/C=C\c2ccccc2[N+](=O)[O-])n1-c1ccccc1O	none
O=c1c2ccccc2nc(/C=C/c2ccccc2)n1-c1ccccc1O	none
c1ccc2c(c1)c1cc[n+]2CCCCC[n+]2ccc(c3ccccc32)NCCCCCN1	none (no result: WRN helicase inh, POLB inh, Pol iota inh, POLH inh, PI5P4K alpha inh)
CCCCCC1C(=O)O[C@H](C)[C@@H](NC(=O)c2cccc(NC=O)c2O)C(=O)OC(C)C1OC(=O)CC(C)C (stereo partly drawn)	none (no result: WRN helicase inh, POLB inh, Pol iota inh, POLH inh, PI5P4K alpha inh)
Cc1cccc2c1=NC(=O)/C(=C/c1c(O)[nH]c(=O)[nH]c1=O)C=2	WRN helicase inh 50.1µM, PI5P4K alpha inh -54.0
CCOP(=O)(C1=C(O)C(=O)C(C(C)(C)C)=CC1=O)c1ccccc1 (stereo not drawn)	WRN helicase inh inconclusive, Pol iota inh 32µM
C/C(=N\NC(=O)c1ccccc1)c1c(O)n(C2CCCCC2)c(=O)[nH]c1=O	PI5P4K alpha inh -51
CCN(CC)c1ccc(CC2C(=O)N(C)C(=O)N(C)C2=O)cc1	WRN helicase inh 20µM, Pol iota inh inconclusive
O=C(N/N=C/c1c(O)n(-c2ccccc2)c(=S)[nH]c1=O)c1ccccc1	PI5P4K alpha inh -54
C[C@H]1COC2=C1C(=O)C(=O)c1c2ccc2c1CCCC2(C)C	WRN helicase inh inconclusive, POLB inh 22µM, Pol iota inh 22µM, POLH inh 35µM, PI5P4K alpha inh -52, POLK inh inconclusive
O=C1CC2OCC=C3CN4CCC56c7ccccc7N1C5[C@H]2[C@H]3C[C@H]46 (stereo partly drawn) (tested in a mixture with another compound)	none (no result: WRN helicase inh, POLB inh, Pol iota inh, POLH inh, PI5P4K alpha inh)
COc1ccc(CCn2c(O)c(/C=N/NC(=O)c3ccncc3)c(=O)[nH]c2=O)cc1OC	PI5P4K alpha inh -82
COc1ccc(Cn2c(N)c(C(=O)NCc3ccco3)c3nc4ccccc4nc32)cc1	POLB inh 56µM, Pol iota inh inconclusive, POLH inh inconclusive
C/C(=N\NC(=O)c1ccccc1O)c1c(O)n(C2CCCCC2)c(=O)[nH]c1=O	none
CCOc1ccc(-c2nc3ccc(-c4nc5ccc(N6CCN(C)CC6)cc5[nH]4)cc3[nH]2)cc1	POLK inh 0.3µM (no result: WRN helicase inh, POLB inh, Pol iota inh, POLH inh, PI5P4K alpha inh)
CCOC(=O)c1c(-n2c(C)cc(/C=C3/C(=O)NC(=O)N(CC)C3=O)c2C)sc2c1CCCC2	Pol iota inh inconclusive, POLH inh inconclusive (no result: POLB inh)
